This note sets out measurements from PMC7862700, “An all-to-all approach to the identification of sequence-specific readers for epigenetic DNA modifications on cytosine”.

What all share (experiment): DAPPL (digital affinity profiling via proximity ligation, sequencing); 10 mM Tris-HCl pH 7.5, 50 mM NaCl, 1 mM DTT, 4% glycerol, room temperature, 30 min; GST-TFs on glutathione beads, 16-mer random dsDNA library, 0.1% formaldehyde crosslink after washing; high values mean tight binding
Conditions in all cases: protein: recombinant; tags: N-terminal GST; dsDNA, one strand shown

For test [1], the target named is T1, ERF (Homo sapiens, UniProt P50548 1-548).
T1 sequence: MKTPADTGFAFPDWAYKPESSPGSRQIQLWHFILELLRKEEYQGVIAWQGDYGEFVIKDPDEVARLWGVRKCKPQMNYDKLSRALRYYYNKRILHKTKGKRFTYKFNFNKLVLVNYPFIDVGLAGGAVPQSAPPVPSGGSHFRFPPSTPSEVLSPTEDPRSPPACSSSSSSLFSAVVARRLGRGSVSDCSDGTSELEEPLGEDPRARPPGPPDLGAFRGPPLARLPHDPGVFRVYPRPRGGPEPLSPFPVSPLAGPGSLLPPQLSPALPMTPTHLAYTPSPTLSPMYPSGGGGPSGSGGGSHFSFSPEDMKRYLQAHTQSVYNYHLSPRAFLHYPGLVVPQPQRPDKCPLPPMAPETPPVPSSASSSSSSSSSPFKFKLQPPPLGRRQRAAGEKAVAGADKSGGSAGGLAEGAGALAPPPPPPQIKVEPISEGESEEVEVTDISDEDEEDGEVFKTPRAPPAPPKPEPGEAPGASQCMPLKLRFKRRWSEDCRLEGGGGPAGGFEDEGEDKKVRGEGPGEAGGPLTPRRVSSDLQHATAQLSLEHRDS
In outline:
(§1)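 Beads coated with glutathione captured GST-fused human transcription factors that had been expressed in yeast, and the factors were then given DNA barcodes and pooled with a tag-only sample. The pools were incubated with 200 nmole of a random double-stranded 16-mer DNA library in Tris/NaCl/DTT/glycerol buffer for 30 min at room temperature, washed, crosslinked with 0.1% formaldehyde and proximity-ligated with BsaI/T4 ligase at 37 °C for 1 h. PCR amplification and Illumina NextSeq500 sequencing came last. Binding signal is each hexamer's read frequency for a factor divided by its frequency for the tag-only sample.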

Test [2] addresses T2, ETV3L (Homo sapiens, UniProt Q6ZN32 1-361).
T2 sequence: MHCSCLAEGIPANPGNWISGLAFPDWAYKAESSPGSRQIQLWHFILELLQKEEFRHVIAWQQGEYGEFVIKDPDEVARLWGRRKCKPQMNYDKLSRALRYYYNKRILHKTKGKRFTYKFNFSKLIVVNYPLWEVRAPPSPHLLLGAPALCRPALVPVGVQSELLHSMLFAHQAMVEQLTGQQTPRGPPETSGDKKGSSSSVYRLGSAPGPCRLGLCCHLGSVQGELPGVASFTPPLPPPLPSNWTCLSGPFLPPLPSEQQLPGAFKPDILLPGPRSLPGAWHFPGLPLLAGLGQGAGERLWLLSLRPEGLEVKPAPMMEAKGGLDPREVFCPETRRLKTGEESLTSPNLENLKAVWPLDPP
Summed up: as §1

In test [3] the target is T3, ETS2 (Homo sapiens, UniProt P15036 1-469).
T3 sequence: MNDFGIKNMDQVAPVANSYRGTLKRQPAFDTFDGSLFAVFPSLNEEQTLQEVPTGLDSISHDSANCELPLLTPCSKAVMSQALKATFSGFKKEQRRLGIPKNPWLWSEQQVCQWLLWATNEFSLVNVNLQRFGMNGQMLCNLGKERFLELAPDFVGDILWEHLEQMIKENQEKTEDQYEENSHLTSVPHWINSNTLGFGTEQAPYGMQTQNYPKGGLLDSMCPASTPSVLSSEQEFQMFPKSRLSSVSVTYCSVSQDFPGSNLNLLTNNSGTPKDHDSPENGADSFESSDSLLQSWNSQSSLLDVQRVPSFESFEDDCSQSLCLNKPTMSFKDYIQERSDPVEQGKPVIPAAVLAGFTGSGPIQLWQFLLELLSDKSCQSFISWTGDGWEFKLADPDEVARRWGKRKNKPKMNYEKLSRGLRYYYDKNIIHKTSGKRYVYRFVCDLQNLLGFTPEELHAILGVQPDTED
In outline:
as §1

The target in test [4] is T4, SPDEF (Homo sapiens, UniProt O95238 1-335).
T4 sequence: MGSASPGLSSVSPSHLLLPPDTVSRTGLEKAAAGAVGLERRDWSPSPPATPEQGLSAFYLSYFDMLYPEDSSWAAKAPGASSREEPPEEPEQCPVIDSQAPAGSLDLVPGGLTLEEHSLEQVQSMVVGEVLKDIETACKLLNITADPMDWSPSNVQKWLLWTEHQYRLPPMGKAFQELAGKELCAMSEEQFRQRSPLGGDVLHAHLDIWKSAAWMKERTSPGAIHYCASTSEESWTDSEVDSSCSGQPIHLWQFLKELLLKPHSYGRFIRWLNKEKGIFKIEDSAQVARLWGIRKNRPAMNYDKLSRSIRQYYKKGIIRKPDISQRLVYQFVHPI
In outline:
as §1

In test [5] the target is T5, ETV7 (Homo sapiens, UniProt Q9Y603 1-341).
T5 sequence: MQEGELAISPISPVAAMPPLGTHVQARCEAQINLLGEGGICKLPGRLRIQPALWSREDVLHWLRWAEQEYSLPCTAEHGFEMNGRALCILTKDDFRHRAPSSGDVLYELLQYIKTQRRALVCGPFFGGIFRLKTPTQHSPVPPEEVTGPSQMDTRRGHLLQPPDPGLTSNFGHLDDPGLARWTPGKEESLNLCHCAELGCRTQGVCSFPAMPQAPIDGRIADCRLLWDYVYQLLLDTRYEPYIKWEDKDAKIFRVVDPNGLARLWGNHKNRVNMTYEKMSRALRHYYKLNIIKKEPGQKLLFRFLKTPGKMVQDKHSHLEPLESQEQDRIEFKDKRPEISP
Summed up: as §1

Test [6] deals with T6, ELF5 (Homo sapiens, UniProt Q9UKW6-2 1-255).
T6 sequence: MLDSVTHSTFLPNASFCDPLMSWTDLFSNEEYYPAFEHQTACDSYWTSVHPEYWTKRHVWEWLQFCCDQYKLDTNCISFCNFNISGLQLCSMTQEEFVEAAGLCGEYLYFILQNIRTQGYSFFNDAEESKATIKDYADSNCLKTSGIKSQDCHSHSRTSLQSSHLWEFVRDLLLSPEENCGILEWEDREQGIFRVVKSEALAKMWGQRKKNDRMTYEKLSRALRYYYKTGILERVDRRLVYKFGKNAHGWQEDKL
In outline: as §1

Test [7] addresses T7, ETV3 (Homo sapiens, UniProt P41162-2 1-143).
T7 sequence: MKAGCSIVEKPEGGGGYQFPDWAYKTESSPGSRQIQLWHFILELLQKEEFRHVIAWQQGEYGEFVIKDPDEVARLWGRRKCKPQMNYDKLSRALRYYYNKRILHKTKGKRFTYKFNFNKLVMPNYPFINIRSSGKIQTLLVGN
In outline:
as §1

Test [8] concerns the target ETV6 (Homo sapiens, UniProt P41212 1-452). In outline:
as §1

Sequence of ETV6 (P41212 whole entry): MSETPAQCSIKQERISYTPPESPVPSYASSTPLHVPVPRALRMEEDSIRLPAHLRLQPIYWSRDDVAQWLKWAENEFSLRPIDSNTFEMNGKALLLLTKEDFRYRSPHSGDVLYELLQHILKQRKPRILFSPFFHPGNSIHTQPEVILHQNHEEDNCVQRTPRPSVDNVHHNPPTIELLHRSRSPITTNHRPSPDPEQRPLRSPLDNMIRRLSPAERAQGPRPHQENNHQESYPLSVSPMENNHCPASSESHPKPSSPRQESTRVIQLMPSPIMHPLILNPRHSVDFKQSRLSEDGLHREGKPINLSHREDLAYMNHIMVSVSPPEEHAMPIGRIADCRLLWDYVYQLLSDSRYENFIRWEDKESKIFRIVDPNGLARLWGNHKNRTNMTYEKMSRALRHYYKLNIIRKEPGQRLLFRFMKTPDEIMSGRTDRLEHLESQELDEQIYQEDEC

As for ACCGCT, the binding signal is 1.21 fold enrichment (6-mer frequency, TF over GST control) in test [1]; 1.12 fold enrichment (6-mer frequency, TF over GST control) in test [2]; 1.1 fold enrichment (6-mer frequency, TF over GST control) in test [3]; 1.06 fold enrichment (6-mer frequency, TF over GST control) in test [4]; 1.13 fold enrichment (6-mer frequency, TF over GST control) in test [5]; 1.05 fold enrichment (6-mer frequency, TF over GST control) in test [6]. Besides, the binding signal in test [7] is 1.04 fold enrichment (6-mer frequency, TF over GST control); in test [8], 1.15 fold enrichment (6-mer frequency, TF over GST control).
CCGTCC: the binding signal in test [1] was 1.51 fold enrichment (6-mer frequency, TF over GST control); in test [2], 1.38 fold enrichment (6-mer frequency, TF over GST control); in test [3] it was 1.38 fold enrichment (6-mer frequency, TF over GST control); in test [4], 1.55 fold enrichment (6-mer frequency, TF over GST control); in test [5], 1.27 fold enrichment (6-mer frequency, TF over GST control); in test [6], 1.36 fold enrichment (6-mer frequency, TF over GST control). Further, the binding signal in test [7] is 1.51 fold enrichment (6-mer frequency, TF over GST control); in test [8], 1.29 fold enrichment (6-mer frequency, TF over GST control).
Regarding AACCGG, the binding signal was 1.42 fold enrichment (6-mer frequency, TF over GST control) in test [1]; 1.43 fold enrichment (6-mer frequency, TF over GST control) in test [2]; 1.46 fold enrichment (6-mer frequency, TF over GST control) in test [3]; 1.8 fold enrichment (6-mer frequency, TF over GST control) in test [4]; 1.36 fold enrichment (6-mer frequency, TF over GST control) in test [5]; 1.52 fold enrichment (6-mer frequency, TF over GST control) in test [6]. In addition, the binding signal is 1.6 fold enrichment (6-mer frequency, TF over GST control) in test [7] and 1.5 fold enrichment (6-mer frequency, TF over GST control) in test [8].
On to TGCGGA, for which the binding signal is 1.14 fold enrichment (6-mer frequency, TF over GST control) in test [1]; 1.3 fold enrichment (6-mer frequency, TF over GST control) in test [2]; 1.35 fold enrichment (6-mer frequency, TF over GST control) in test [3]; 1.38 fold enrichment (6-mer frequency, TF over GST control) in test [4]; 1.22 fold enrichment (6-mer frequency, TF over GST control) in test [5]; 1.46 fold enrichment (6-mer frequency, TF over GST control) in test [6]. The binding signal in test [7] is 1.54 fold enrichment (6-mer frequency, TF over GST control); in test [8], 1.34 fold enrichment (6-mer frequency, TF over GST control).
For the sequence TCCCCA, the binding signal is 1.32 fold enrichment (6-mer frequency, TF over GST control) in test [1]; 1.41 fold enrichment (6-mer frequency, TF over GST control) in test [2]; 1.38 fold enrichment (6-mer frequency, TF over GST control) in test [3]; 1.3 fold enrichment (6-mer frequency, TF over GST control) in test [4]; 1.12 fold enrichment (6-mer frequency, TF over GST control) in test [5]; 1.46 fold enrichment (6-mer frequency, TF over GST control) in test [6]. Besides, the binding signal in test [7] is 1.36 fold enrichment (6-mer frequency, TF over GST control); in test [8] it was 1.26 fold enrichment (6-mer frequency, TF over GST control).
As to CTTTAA, the binding signal in test [1] is 1.32 fold enrichment (6-mer frequency, TF over GST control); in test [2], 1.34 fold enrichment (6-mer frequency, TF over GST control); in test [3], 1.33 fold enrichment (6-mer frequency, TF over GST control); in test [4], 1.28 fold enrichment (6-mer frequency, TF over GST control); in test [5] it was 1.2 fold enrichment (6-mer frequency, TF over GST control); in test [6], 1.32 fold enrichment (6-mer frequency, TF over GST control). Besides, the binding signal in test [7] is 1.23 fold enrichment (6-mer frequency, TF over GST control); in test [8], 1.23 fold enrichment (6-mer frequency, TF over GST control).
Take TACAAG: the binding signal was 1.1 fold enrichment (6-mer frequency, TF over GST control) in test [1]; 1.05 fold enrichment (6-mer frequency, TF over GST control) in test [2]; 1.1 fold enrichment (6-mer frequency, TF over GST control) in test [3]; 1.1 fold enrichment (6-mer frequency, TF over GST control) in test [4]; 1.02 fold enrichment (6-mer frequency, TF over GST control) in test [5]; 1.06 fold enrichment (6-mer frequency, TF over GST control) in test [6]. Moreover, the binding signal in test [7] was 1.02 fold enrichment (6-mer frequency, TF over GST control); in test [8] it was 1.04 fold enrichment (6-mer frequency, TF over GST control).
Regarding GCAAAA, the binding signal is 1.14 fold enrichment (6-mer frequency, TF over GST control) in test [1]; 1.06 fold enrichment (6-mer frequency, TF over GST control) in test [2]; 1.18 fold enrichment (6-mer frequency, TF over GST control) in test [3]; 1 fold enrichment (6-mer frequency, TF over GST control) in test [4]; 1.09 fold enrichment (6-mer frequency, TF over GST control) in test [5]; 1.06 fold enrichment (6-mer frequency, TF over GST control) in test [6]. Also, the binding signal in test [7] is 1.07 fold enrichment (6-mer frequency, TF over GST control); in test [8] it was 1.04 fold enrichment (6-mer frequency, TF over GST control).
Consider ACGCTG, for which the binding signal is 1.21 fold enrichment (6-mer frequency, TF over GST control) in test [1]; 1.15 fold enrichment (6-mer frequency, TF over GST control) in test [2]; 1.06 fold enrichment (6-mer frequency, TF over GST control) in test [3]; 1.24 fold enrichment (6-mer frequency, TF over GST control) in test [4]; 1.16 fold enrichment (6-mer frequency, TF over GST control) in test [5]; 1.09 fold enrichment (6-mer frequency, TF over GST control) in test [6]. The binding signal in test [7] was 1.26 fold enrichment (6-mer frequency, TF over GST control); in test [8], 1.09 fold enrichment (6-mer frequency, TF over GST control).
